# Laboratory results from PubChem BioAssay (NCI).
# Compounds without any hit were thinned out: in the full panel of roughly 83,000, 20% have a hit.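 In brief: 96-well plates, 48 h treatment, single concentration, percent growth endpoint.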 A number with no mark means an inactive call. Calls of active or inactive are those of the source. How the source made its calls: active means growth percent below 10; inactive means the rest.
# Experiments:
# Experiment in all cases: NCI-60 one-dose screen, 48 h (100 = growth as untreated, 0 = no growth, -100 = all killed)
# Conditions in all cases: 10 µM unless noted
# HCT-15 colon = system: HCT-15 colon
# HT29 colon = system: HT29 colon
# SNB-75 CNS = system: SNB-75 CNS
# SNB-19 CNS = system: SNB-19 CNS
# U251 CNS = system: U251 CNS
# PC-3 prostate = system: PC-3 prostate
# UACC-62 melanoma = system: UACC-62 melanoma
# SK-MEL-28 melanoma = system: SK-MEL-28 melanoma
# SK-MEL-2 melanoma = system: SK-MEL-2 melanoma
# EKVX NSCLC = system: EKVX NSCLC
# SN12C renal = system: SN12C renal
# UO-31 renal = system: UO-31 renal
# TK-10 renal = system: TK-10 renal
# ACHN renal = system: ACHN renal
# CAKI-1 renal = system: CAKI-1 renal
# A498 renal = system: A498 renal
# CCRF-CEM leukemia = system: CCRF-CEM leukemia
# MOLT-4 leukemia = system: MOLT-4 leukemia
# LOX IMVI melanoma = system: LOX IMVI melanoma
Structure (SMILES),growth (HCT-15 colon),growth (HT29 colon),growth (SNB-75 CNS),growth (SNB-19 CNS),growth (U251 CNS),growth (PC-3 prostate),growth (UACC-62 melanoma),growth (SK-MEL-28 melanoma),growth (SK-MEL-2 melanoma),growth (EKVX NSCLC),growth (SN12C renal),growth (UO-31 renal),growth (TK-10 renal),growth (ACHN renal),growth (CAKI-1 renal),growth (A498 renal),growth (CCRF-CEM leukemia),growth (MOLT-4 leukemia),growth (LOX IMVI melanoma)
CC(C)=CCC[C@](C)(O)[C@H]1CC[C@]2(C)[C@@H]1CC[C@@H]1[C@@]3(C)C/C(=C/c4cccc([N+](=O)[O-])c4)C(=O)C(C)(C)[C@@H]3CC[C@]12C,83.5%,55.4%,0.754% (active),96%,85.7%,58.2%,78.1%,104%,115%,92.6%,81.1%,69.3%,128%,98.9%,51.9%,92.6%,76.3%,67.5%,
COc1ccc(C(=O)c2ccc(C)cc2)c(OC)c1OC,50.1%,27%,64.7%,79.4%,60.9%,86.9%,67.6%,85%,60.3%,92.7%,91.8%,72.6%,97.7%,97.3%,64.8%,,89%,46.8%,83.6%
C=C(C)[C@@H]1CC[C@]2(C=O)CC[C@]3(C)[C@H](CC[C@@H]4[C@@]5(C)C/C(=C/c6cccnc6)C(=O)C(C)(C)[C@@H]5CC[C@]43C)[C@@H]12,57.6%,72%,101%,84.4%,73.4%,41.8%,61.5%,93.3%,88.5%,88.5%,,-33.9% (active),134%,61.6%,50.1%,98.3%,27.7%,49.9%,
COC(=O)[C@]12CC[C@@H](C(/C=C/c3cccnc3)=N/O)[C@@H]1[C@H]1CC[C@@H]3[C@@]4(C)CC(=C/c5cccnc5)/C(=N/O)C(C)(C)[C@@H]4CC[C@@]3(C)[C@]1(C)CC2,23.4%,32.8%,22.8%,71.9%,52.9%,20.8%,15.7%,50.8%,46%,26%,44.5%,19.5%,67.9%,42.9%,23.7%,92.5%,16.6%,2.12% (active),
COc1cc(C(=O)/C=C/c2cc(-c3ccc4c(c3)OCO4)n[nH]2)cc(OC)c1OC,19.6%,3.4% (active),26.7%,33.2%,5.54% (active),6.51% (active),55.7%,76.2%,84.7%,,25.7%,39.4%,67%,42.7%,66.3%,4.49% (active),,,
CC1(C)C(=O)/C(=C\c2cccnc2)C[C@]2(C)[C@H]3CC[C@@H]4[C@@H](C(=O)/C=C/c5ccncc5)CC[C@@]4(C)[C@]3(C)CC[C@@H]12,-36% (active),9.87% (active),62.6%,15.1%,-7.74% (active),19.5%,-26.7% (active),26.7%,-3.01% (active),50.4%,,-94.5% (active),65.6%,-78.8% (active),28.4%,47.3%,8.73% (active),8.03% (active),
Cn1cc(-c2csc(-c3cn(C(=O)OC(C)(C)C)c4ccc(Br)cc34)n2)c2cccnc21,93.4%,93.4%,78.9%,93.2%,87.4%,87.5%,91%,108%,91.5%,79.2%,,82.4%,92.5%,48.8%,79.3%,96.3%,71%,97.4%,
C=C(C)[C@@H]1CC[C@]2(C(=O)O)CC[C@]3(C)[C@H](CC[C@@H]4[C@@]5(C)C/C(=C/c6cccc(I)c6)C(=O)C(C)(C)[C@@H]5CC[C@]43C)[C@@H]12,19.4%,9.1% (active),-36.5% (active),38%,18.4%,15.5%,30.9%,75.4%,11.2%,24.9%,31.1%,23.6%,29.6%,30.5%,11.9%,22.1%,25.6%,13%,
O=[N+]([O-])c1cccc(/C=N\Nc2ccccc2)c1,58%,80%,78.5%,95.5%,83.4%,67%,4.87% (active),103%,42.1%,59.8%,74.7%,47.4%,98.7%,41.9%,59.9%,101%,59.5%,71.5%,
Nc1ccccc1NC(=O)c1ccc(CN2CCC/C(=C\c3ccccn3)C2=O)cc1,16.5%,13.8%,15.5%,38.1%,23.9%,44%,-23.6% (active),16.3%,27%,33.2%,,25.4%,14.2%,20.6%,17.7%,7.96% (active),16.7%,7.84% (active),
CC1(C)C=CC[C@]2(C)[C@H]3CC[C@@H]4[C@H]5[C@H](C(=O)/C=C/c6cccnc6)CC[C@]5(CO)CC[C@@]4(C)[C@]3(C)CC[C@@H]12,-61.7% (active),-28% (active),-89.8% (active),-90.4% (active),-90.8% (active),-41.1% (active),-63.2% (active),-92% (active),-66.1% (active),-36.7% (active),-40% (active),-100% (active),-90.7% (active),-100% (active),-75.5% (active),-78.8% (active),-2.65% (active),-30.6% (active),
COC(=O)CNc1nc(N(C)O)nc(N(C)O)n1,30.4%,41.7%,96.4%,47.6%,36.5%,37.9%,42.9%,42%,113%,48.2%,49.8%,35.6%,49.6%,23.8%,34.1%,34.5%,15.5%,25.9%,33.4%
Clc1cc(Cl)cc(Nc2ccc3c(OCCCN4CCOCC4)cccc3n2)c1,-46.4% (active),-64.5% (active),54.9%,31.7%,29.1%,42%,14.7%,65.6%,87.8%,62.2%,76.1%,28.6%,80.5%,49.9%,56.6%,59.8%,29.5%,22.5%,-85.4% (active)
Cc1ccc(-c2nc3ccc(Cl)cc3c(=O)n2N2C(=O)CSC2c2ccccc2Cl)cc1 (stereo not drawn),86.9%,83.7%,36.1%,75.2%,22.3%,70.6%,77.3%,98.6%,96.2%,60%,69%,,74.6%,26.4%,60.3%,84.8%,74.8%,82.7%,89.1%
CC(C)C[C@@H](NC(=O)[C@@H](Cc1ccccc1)NC(=O)c1cnccn1)B1O[C@H]2[C@H](O)[C@@H](C(=O)NCCCC[C@@H]3NC(=O)[C@@H](Cc4ccccc4)NC(=O)[C@H](CC(=O)O)NC(=O)CNC(=O)[C@H](CCCN=C(N)N)NC3=O)O[C@@H](CN)[C@H]2O1,-54% (active),-73.4% (active),-65.4% (active),-10.1% (active),-58.6% (active),-34.3% (active),-36.7% (active),-30.1% (active),-38.5% (active),-12.6% (active),-29.5% (active),,-79.1% (active),-8.22% (active),-44.2% (active),-94.5% (active),6.17% (active),0.435% (active),-86.1% (active)
O=C1C(Cl)=C(Nc2ccc(S(=O)(=O)c3ccc(NC4=C(Cl)C(=O)c5ccccc5C4=O)cc3)cc2)C(=O)c2ccccc21,0.496% (active),32.6%,57.7%,44.8%,5.68% (active),15.8%,12.5%,14.2%,,59.1%,56.2%,-62.4% (active),-58.7% (active),-7.78% (active),-21.3% (active),66.2%,21.1%,19%,
NS(=O)(=O)c1ccc(CCNC(=O)/C=C/c2ccc(Cl)cc2)cc1,98.5%,95.7%,85.2%,99%,97.8%,87.1%,104%,104%,106%,,92.9%,,121%,102%,,89%,91.1%,74.6%,99.1%
